An excerpt weighted towards active compounds, which were near 28% of everything screened.
CYP2C9 activ = activators of human CYP2C9 | recombinant CYP2C9, luciferin-H conversion, luminescence; hits give high values; factor 1 = untreated enzyme, 0 = blocked | 1.4% of 96,000 active | P11712 | activation factor at 5 µM | AID 1024;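 active means activation factor of 2 or more for CYP2C9 at a 5 µM dose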
Mac1 fbg enh = enhancers of human CD11b/CD18 binding to fibrinogen | activation, % at 10 µM | 0.07% of 93,000 active | K562 CD11b/CD18 adhesion to fibrinogen, ATPlite luminescence | AID 1499;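 active means 10 µM primary screen giving 50% or more activity, confirmed by 40% or more on retest at that dose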
Target sequence (P05107 whole entry, looked up, other chains not shown): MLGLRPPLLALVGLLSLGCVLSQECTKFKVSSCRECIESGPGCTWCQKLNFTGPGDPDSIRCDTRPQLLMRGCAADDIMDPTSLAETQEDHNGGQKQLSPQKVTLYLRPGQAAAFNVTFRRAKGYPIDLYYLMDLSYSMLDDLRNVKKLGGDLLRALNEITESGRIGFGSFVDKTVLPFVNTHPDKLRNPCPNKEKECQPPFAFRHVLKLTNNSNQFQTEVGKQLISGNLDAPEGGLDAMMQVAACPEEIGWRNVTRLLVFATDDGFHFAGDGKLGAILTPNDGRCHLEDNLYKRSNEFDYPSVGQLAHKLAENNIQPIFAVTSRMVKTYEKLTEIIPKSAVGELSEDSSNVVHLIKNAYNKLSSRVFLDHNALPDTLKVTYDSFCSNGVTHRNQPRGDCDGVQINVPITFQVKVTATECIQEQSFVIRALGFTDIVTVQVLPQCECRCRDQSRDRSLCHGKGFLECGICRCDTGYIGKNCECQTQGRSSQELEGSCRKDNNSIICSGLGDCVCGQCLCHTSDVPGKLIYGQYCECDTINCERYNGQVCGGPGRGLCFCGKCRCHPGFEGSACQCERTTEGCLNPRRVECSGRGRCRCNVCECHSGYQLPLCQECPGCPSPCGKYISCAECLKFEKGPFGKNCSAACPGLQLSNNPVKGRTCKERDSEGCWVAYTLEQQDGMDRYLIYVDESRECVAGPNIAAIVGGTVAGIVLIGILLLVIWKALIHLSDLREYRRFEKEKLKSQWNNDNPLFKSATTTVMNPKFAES
CD11b adhes inh = inhibitors of human CD11b/CD18 binding to fibrinogen; P05107+P11215; K562 CD11b/CD18 adhesion to fibrinogen, ATPlite luminescence; Mn2+ added to activate the integrin; inhibition, % at 10 µM; 0.54% of 93,000 active; AID 1497;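 active means primary inhibition of 50% or more at 10 µM, then 40% or more on retest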
CYP2C9 inh = inhibitors of human CYP2C9. inhibition, % at 5 µM. AID 777. 20% of 96,000 active. CYP2C9 Supersomes, luciferin-H conversion, luminescence. P11712;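 active means blocking of liver enzyme CYP2C9 beyond about 50% at 5 µM, limit read from the data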
CYP2C19 activ = activators of human cytochrome P450 2C19; P33261; recombinant CYP2C19, luciferin-H EGE luminescence; hits give high values; 0 = fully inhibited enzyme, 1 = untreated enzyme; activation factor at 5 µM; 96,000 tested, under 10 active; AID 1025;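 active means activation factor of at least 2 at 5 µM in the primary screen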
CYP2C19 inhib = human CYP2C19 inhibition. P33261. CYP2C19 Supersomes, luciferin-H EGE luminescence, 30 min. inhibition, % at 5 µM. 21% of 96,000 active;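 active means CYP2C19 inhibition above a set limit at 5 µM in the primary screen, cut at about 50% in these data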
Each line names hits and unclear results; the compound was inactive in the other large screens.

CCCc1nc2ccccc2c(C(=O)OCC(=O)NCc2ccco2)c1CC	CYP2C9 inh 70
O=C(Nc1ccc(Cl)cc1)Nc1nnc(CSCc2ccc(Cl)cc2)s1	none (no result: CYP2C9 activ, CYP2C9 inh, CYP2C19 activ, CYP2C19 inhib)
O=C(O)c1ccc(OCCn2ccnc2)cc1	none
Cc1cc(C(=O)Nc2ccc3c(c2)OCO3)cs1	CYP2C19 inhib 70.0
O=C(NCCCn1ccnc1)c1cn(-c2ccccc2)nc1-c1ccccc1	CYP2C9 inh 94, CYP2C19 inhib 64
COc1ccc(Cn2nc(C)n(N(C)c3ncc(C(F)(F)F)cc3Cl)c2=O)cc1	CYP2C19 inhib 53.2
CC(C)OC(=O)CSc1nnc(-c2ccccn2)n1-c1ccccc1	none (no result: CD11b adhes inh)
C/C(CC(C)C)=N\NC(=O)Nc1ccccc1	none (no result: CYP2C9 activ, CYP2C9 inh, CYP2C19 activ, CYP2C19 inhib)
Nc1c(-c2ccccc2)cnn1-c1cccc(C(F)(F)F)c1	none
CCn1c(SCC(=O)c2ccc(CNC(C)=O)o2)nnc1-c1cccs1	none
CC(C)C1Cc2c(C#N)c(N)sc(=S)c2CO1 (centres undefined)	CYP2C9 inh 84, CYP2C19 inhib 51
CC1=C(C(=O)NCc2ccc3c(c2)OCO3)C2(CCC(C)CC2)OC1=O (centres undefined)	CYP2C9 inh 85, CYP2C19 inhib 66
CCOC(=O)c1cnn(-c2nc3c(C)cccc3s2)c1C(F)(F)F	none
O=C(O)c1ccc(CNCc2c(Cl)cccc2Cl)cc1	none
CCN(CC)CCCNC(=O)C1CCC(=O)N(c2ccc(OC)cc2)C1c1ccc(F)cc1 (centres undefined)	none (no result: Mac1 fbg enh, CD11b adhes inh)
Cc1nc(CS(=O)(=O)c2ccc(Cl)cc2)cc(N2CCOCC2)n1	CYP2C9 inh 53, CYP2C19 inhib 80 (no result: Mac1 fbg enh, CD11b adhes inh)
CCOc1ccc(C(C(=O)NC2CCCC2)N(Cc2ccccc2)C(=O)c2nsc(Cl)c2Cl)cc1 (centres undefined)	none
COc1ccc(CNC(=O)CN(Cc2ccc(C)cc2)S(=O)(=O)c2ccc(Cl)cc2)cc1	none
CSC1=NCCN1C(=O)Cc1cccs1	none
Cc1ccnn1CCSCC(=O)O	none
O=C(CCn1cccc1)NCc1ccc(Cl)cc1	CYP2C19 inhib 64
O=C(O)c1cnc(-c2ccccc2)nc1Sc1ccc(Cl)cc1	CD11b adhes inh 90, CYP2C9 inh 61
Cc1ccc(C(=O)CN2/C(=C(\O)c3ccccc3)C(=O)c3ccccc3S2(=O)=O)c(C)c1	CYP2C9 inh 69.3
Cn1c(NCc2ccccc2)nc2c1c(=O)n(Cc1ccccc1)c(=O)n2C	none (no result: Mac1 fbg enh, CD11b adhes inh)
COC(=O)C1=C(C)N(C)C(=O)NC1c1cc(Cl)c(O)c(OC)c1 (centres undefined)	CYP2C9 inh 56.1
O=S1(=O)C=C(SCc2cccc(Cl)c2)Nc2ccccc21	CYP2C9 inh 74.0, CYP2C19 inhib 86.5 (no result: Mac1 fbg enh, CD11b adhes inh)
CCc1ccc(C2CC(c3ccc(F)cc3)Nc3nc(N)nn32)cc1 (centres undefined)	CYP2C19 inhib 50.6
COc1ccc(-c2nnn(CC(=O)NCCc3c[nH]c4ccccc34)n2)cc1OC	CYP2C19 inhib 64 (no result: CYP2C9 activ, Mac1 fbg enh, CD11b adhes inh, CYP2C9 inh)
COCCSc1ccccc1C(=O)NCCCn1ccnc1	CYP2C19 inhib 68
CC1=C(C(=O)c2ccccc2)C(c2cn(-c3ccccc3)nc2-c2ccc(Cl)cc2)NC(=S)N1 (centres undefined)	none
CC1CCCN(C(=O)CSc2nnc3n(C4CCCC4)c(=O)c4ccccc4n23)C1 (centres undefined)	none
Cc1noc(/C=C/N(C)C)c1S(=O)(=O)N1CCCC(C(=O)Nc2ccc3c(c2)OCO3)C1 (centres undefined)	CYP2C9 inh 67.0
COc1ccccc1CNC(=O)CCS(=O)(=O)c1cccc2nonc12	CYP2C9 inh 59, CYP2C19 inhib 91
CCOc1cc(C2C(C#N)=C(N)OC(C)=C2C(C)=O)cc(Br)c1O (centres undefined)	CYP2C9 inh 90
CCc1c(O)nc2sc3ccccc3n2c1=O	none
Cn1c(=O)c2c(-c3ccccc3)n(N3CCOCC3)cc2n(C)c1=O	CYP2C9 inh 55
Cc1ccsc1C(=O)NNC(=O)Nc1ccc(Cl)c(Cl)c1	none
CCOC(=O)C1=C(CSc2nc(-c3ccncc3)ccc2C#N)OC(N)=C(C#N)C1c1cccnc1 (centres undefined)	CYP2C9 inh 96.4, CYP2C19 inhib 98.8
Cc1ccccc1OCCOc1cccc(/C=N/NC(=O)Cc2nnc(N)s2)c1	none

Assay outcomes as filed in PubChem.
